Assay results taken from ChEMBL document CHEMBL1157539, “Thousands of chemical starting points for antimalarial lead identification” (Nature, 2010).

Test system: Plasmodium falciparum
Assay: GSK_TCMDC: Inhibition of Plasmodium falciparum 3D7 in whole red blood cells, using parasite LDH activity as an index of growth. Test compounds present at 2uM
Assay type: functional

SMILES	Inhibition
Cc1cc(NC(=O)NCCN2CCC(NS(=O)(=O)c3ccc(C(F)(F)F)cc3)C2)c2ccccc2n1.O=C(O)C(F)(F)F (stereo unspecified)	96%
Cc1ccc(-c2nnc(Nc3ccc(C(=O)N4CCCCC4)cc3)c3ccccc23)cc1S(=O)(=O)NCC1CCCO1 (stereo unspecified)	99%
Fc1ccc2c(NN=Cc3ccccc3F)ccnc2c1	100%
C=C(C)C1CC=C(CN2CCCC(n3ccc4cc(NC(=O)c5ccco5)ccc43)CC2)CC1 (stereo unspecified)	90%
O=C(Nc1cccc([N+](=O)[O-])c1)N(Cc1ccc(Cl)c(Cl)c1)C1CCNCC1	99%
Cl.Cn1c(=O)n(C)c2cc(CNCCNc3ccnc4cc(Cl)ccc34)ccc21	100%
CCOc1c(OC)ccc2c1CCN(CCN1CCC(CNC(=O)c3ccc(-c4ccc(C#N)cc4)cc3)CC1)C2	92%
Cc1ccc(-c2nc3ccccc3o2)cc1NCc1cc(Cc2ccccc2)ccc1O	82%
Cl.Oc1c(Cl)cc(-c2ccccc2)cc1CNC1CCCCC1	97%
COc1cc(OC)cc(-c2nn(-c3ccc([N+](=O)[O-])cc3Cl)c(=S)n2CC2CCCO2)c1 (stereo unspecified)	98%
COc1cccc(Nc2c(C(N)=O)cnc3ccc(-c4ccccc4)cc23)c1	98%
Cc1nc2c(=O)sc3ccccc3c2n1Cc1ccccc1	95%
Cc1nnsc1C(=O)Nc1cccc(-c2cccc(-c3nc4cc(F)ccc4[nH]3)c2)c1	100%
Cc1ccc(S(=O)(=O)N(CCCN2CCN(C)CC2)Cc2csc(-c3ccc(CNCc4ccccc4)cc3)n2)cc1.O=C(O)C(F)(F)F	97%
O=C(Nc1ccc(CCNCCCc2ccccc2)cc1)Nc1ccc(Cl)c(Cl)c1	100%
Cl.N=C(N)c1ccc(Nc2nc(Nc3ccc(-c4ccccc4)cc3)ncc2[N+](=O)[O-])cc1	99%
O=S(=O)(Nc1cccc(CCN2CCC(N3CCCCC3)CC2)c1)c1ccc2c(c1)OCCO2	91%
CCOC(=O)COc1cccc(CNc2ccc3nc(N)nc(N)c3c2)c1	100%

SMILES	Inhibition
O=C(/C=C/c1ccc(Cl)c(Cl)c1)NCCCCCCN1CCN(C(=O)Nc2ccc(Cl)c(C(F)(F)F)c2)CC1	99%
COc1ccc(NC(=O)[C@H](CC(C)C)Nc2cc(C)nc(NCCc3ccc(F)cc3)n2)cc1.O=C(O)C(F)(F)F	100%
Cc1cc(NCCc2ccc(O)cc2)nc(NCC(c2ccccc2)c2ccccc2)n1	100%
O=C(Nc1cccc(F)c1)NC1CCN(c2ccnc3cc(Cl)ccc23)CC1.O=C(O)C(F)(F)F	96%
CCN(CC)S(=O)(=O)c1ccc(CCOCCCCCNCC(O)c2cc(Cl)c(N)c(Cl)c2)s1.O=C(O)/C=C/C(=O)O (stereo unspecified)	96%
Oc1ccc2[nH]c(-c3ccc(OC(F)(F)F)cc3)nc2c1CNC1CCCC1	99%
O=C(Nc1cccc(CN2CCCN(Cc3ccc(F)cc3)CC2)c1)c1ccc(Cl)c(Cl)c1.O=C(O)C(F)(F)F	95%
Cc1csc(-c2ncc(OC[C@@H](N)Cc3ccccc3)cc2-c2ccc3[nH]nc(C)c3c2)c1.O=C(O)C(F)(F)F	98%
CCCc1cc(OC)c(CC2c3cccc(O)c3CCN2C)cc1OC.Cl (stereo unspecified)	100%
Brc1cc2c(cc1C=NNc1nc(=Nc3ccccc3)[nH]c(=Nc3ccccc3)[nH]1)OCO2	100%
COC(=O)c1ccc2[nH]cc(C3CCN(CCC4CCN(C(=O)/C=C/c5ccc(Cl)c(Cl)c5)CC4)CC3)c2c1	97%
Cc1cc(=NN=Cc2ccccc2Cl)c2cc(C(F)(F)F)ccc2[nH]1	100%
CCc1c(CCNCCCCCCNCCc2ccc(OC)c(OC)c2CC)ccc(OC)c1OC.Cl	100%
O=C(Nc1cccc(-c2cccc(-c3nc4ccccc4[nH]3)c2)c1)Nc1ccc(F)c(F)c1F	98%
CC(=O)Nc1nc(C(=O)Nc2cccc(-c3ccc4c(cnn4CC4CC4)c3)c2)cs1	95%
Cc1cccc(-c2cccc(CNc3nc(NCCc4ccc(O)cc4)nc(N4CCNCC4)n3)c2)c1.O=C(O)C(F)(F)F	84%
O=C(/C=C/c1ccc(Cl)c(Cl)c1)NCCCCCN1CC[C@H](NC(=O)Nc2ccc(Oc3ccccc3)cc2)C1	100%
O=C(O)C(F)(F)F.O=S(=O)(NC1CCN(c2ccnc3cc(Cl)ccc23)C1)c1ccc(C(F)(F)F)cc1 (stereo unspecified)	100%
